The list is not random: actives were taken first. Their share in the collection is about 4.2%.
PLK1 PBD block – blocks phosphopeptide binding to human PLK1 polo-box domain; Plk1 PBD binding of FITC phosphopeptide, fluorescence polarization; Potency, µM, for the others: max response, negative = inhibition, hits mostly inhibitors; 2.8% of 360,000 active; AID 720504; further: series mostly up to about 57 µM; nearly all actives have a fitted effect of over 65% in size
Target sequence (P53350 whole entry, looked up, the tested form may be a part): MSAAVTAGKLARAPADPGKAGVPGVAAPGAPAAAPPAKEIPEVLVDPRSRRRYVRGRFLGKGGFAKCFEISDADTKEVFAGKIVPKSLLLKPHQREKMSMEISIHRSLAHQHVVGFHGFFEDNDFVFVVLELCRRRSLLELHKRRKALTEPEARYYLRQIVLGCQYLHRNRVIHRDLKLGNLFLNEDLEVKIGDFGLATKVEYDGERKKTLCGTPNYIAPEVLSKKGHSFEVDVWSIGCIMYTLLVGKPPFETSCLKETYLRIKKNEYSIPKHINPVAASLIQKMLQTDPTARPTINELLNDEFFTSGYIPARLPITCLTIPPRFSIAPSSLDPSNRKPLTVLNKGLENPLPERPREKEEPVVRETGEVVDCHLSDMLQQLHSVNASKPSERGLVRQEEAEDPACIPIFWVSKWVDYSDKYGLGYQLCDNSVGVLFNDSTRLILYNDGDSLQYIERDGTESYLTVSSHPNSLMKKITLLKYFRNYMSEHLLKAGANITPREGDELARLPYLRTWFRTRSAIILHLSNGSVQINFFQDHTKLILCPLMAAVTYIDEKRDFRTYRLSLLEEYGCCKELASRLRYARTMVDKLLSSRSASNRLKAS
ALOX12 inh – ALOX12 (human) lipoxygenase inhibition; AID 1671190; P18054; Potency, µM (titrated, usually from 108 µM), for inactives: at the top dose activity change, negative = inhibition, hits mostly inhibitors; purified 12hLO, xylenol orange hydroperoxide absorbance; 1.1% of 580,000 active
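Purified human 12hLO (150 nM final) in 25 mM Hepes, 0.01% Triton X-100, pH 7.0 was preincubated 15 min at room temperature with compound. Then 40 uM arachidonic acid was added, 30 min. Hydroperoxide was read by Fe-XO absorbance ratio 573/405 nm.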
Sfp PPTase inh – inhibitors of Bacillus subtilis Sfp phosphopantetheinyl transferase | Q9F4F7 | Biochemical Sfp PPTase activity, qHTS | Potency, µM, without a hit: largest response in the series, negative = inhibition, usual class: inhibitors | 3.5% of 310,000 active;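 further: the enzyme is Sfp with the accession as filed and its product quenches rhodamine fluorescence; 0% = enzyme reaction without inhibitor and -100% = no enzyme wells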
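Fluorescence-quenching assay: 15 nM Sfp-PPTase preincubated 15 min at room temperature with compound, then 5 uM rhodamine-CoA and 12.5 uM BHQ-2-labelled YbbR peptide added. Fluorescence (ex 525/em 598 nm) read at start and after 30 min; difference gives rate.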
VDR inh – blocks the human vitamin D receptor | P11473 | VDR-SRC2-3 peptide fluorescence polarization, 2 h | Potency, µM, without a hit: max response, negative = inhibition, actives largely listed as inhibitors | 0.93% of 400,000 active | AID 504847
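Compounds are added to VDR with labelled SRC2-3 coactivator peptide and held 2 h at room temperature. Inhibition of the VDR–peptide interaction is then read as a change in fluorescence polarization.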
* hit, by the source's call; u = inconclusive; x = not tested or not shown; ! = repeats disagree; [ ] = remark or other dose. The call rests on the fitted dose curve; in most records, active means well fitted curve in the direction sought with a large enough effect; inconclusive means small, poorly fitted or top-dose-only effect, or another doubt; inactive means no such curve, though single readings can be large; an effect the other way counts as inactive or inconclusive. Unless noted, on the % scale 0 is the no-effect control and ±100 the full control effect; potency means the concentration at half of the fitted maximal effect.

SMILES	PLK1 PBD block	ALOX12 inh	Sfp PPTase inh	VDR inh
CSc1ncc(/C=C2/C(=O)NC(=O)N(c3ccc(C(C)C)cc3)C2=O)cn1	15µM*	u	79.4µM*	u
Cc1nn(Cc2ccccc2)c(C)c1C(=O)OCC(=O)NCc1ccco1	-0.2%	425.5%	-20.2%	1.2%
COC(=O)C1=C(c2ccc3ccccc3c2)C[C@@H]2CC[C@H]1N2C(=O)N1CCCCC1	-12.6%	-3.0%	x	-8.9%
CCC(C)n1c(C)cc(C(N)=O)c1C (configuration not stated)	-0.1%	8.5%	9.2%	-11.4%
CC(C)c1ccc(N2C(=O)NC(=O)/C(=C/c3cnc(-c4ccccc4)nc3)C2=O)cc1	11.9µM*	15.8µM*	56.2µM*	35.5µM*
CCN1CC=C(c2c[nH]c3ccccc23)CC1	-3.4%	31.5%	-0.4%	2.2%
Cc1ccc([N+](=O)[O-])[c]2c1[O][Hg]2	x	0.051µM*	x	x
COc1ccccc1NC(=O)Nc1ccc2n(c1=O)C[C@H]1C[C@@H]2CN(C2CCOCC2)C1	x	12.6µM*	x	x
Cc1cccc(-n2c(=S)[nH]c3ccccc3c2=O)n1	-13.8%	-6.2%	50.1µM*	-13.0%
COc1ccc(CCNCc2ccncc2)cc1	-11.8%	u	-1.8%	5.2%
Cc1cccc(-n2c(CC3C(=O)Nc4ccc(C)cc43)nc3ccccc3c2=O)c1 (configuration not stated)	x	u	x	2.3%
Clc1cccc(CNCCc2c[nH]c3ccccc23)c1	-3.7%	4.47µM*	5.0%	-14.7%
CCN1C(=O)N(CC)C(=O)C2(Cc3ccccc3N3CCN(c4ccccc4)CC32)C1=O (configuration not stated)	-14.9%	u	70.8µM*	-13.4%
CCN1C(=O)/C(=C\c2ccc([N+](=O)[O-])s2)C(=O)NC1=S	x	x	10µM*	x
C=C1C(=O)O[C@@H]2C[C@@H](C)[C@@H]3C=CC(=O)[C@@]3(C)[C@@H](OC(=O)CC(=O)O[C@H]3[C@@H]4C(=C)C(=O)O[C@@H]4C[C@@H](C)[C@@H]4C=CC(=O)[C@]43C)[C@H]12	u	u	22.4µM*	17.8µM*
Cc1nc(-c2ccccc2)cc([C@H]2CN3CC[C@H]2C[C@@H]3CNC(=O)C(C)(C)C)n1	x	2.4%[176 µM]	x	x
CCOC(=O)[C@]12Cc3ccc(C)cc3[C@H]1N(C1CCCCC1)C(=O)c1cc(OC)ccc12	4.23µM*	56.2µM*	x	x
COC(=O)C1=CO[C@@H](C)[C@@H]2CN3CCc4c([nH]c5cc(OC)ccc45)[C@@H]3C[C@H]12	x	114.1%	-3.1%	79.4µM*
CC(C)NC(=O)NC[C@H]1C[C@@H]2CCN1C[C@@H]2CN(C)Cc1ccccc1	x	69.9%[176 µM]	x	x
Cc1ccnc(NS(=O)(=O)c2ccc(N=Cc3c(O)n(C)c(=O)n(C)c3=O)cc2)n1	-1.4%	5.01µM*	-15.4%	-8.2%
O=C(c1ccc(F)cc1Cl)N1CCC2(CC1)OCCO2	-12.1%	8.7%	5.7%	-27.6%
CCCCC1C(=O)NC(=S)NC1=O	x	x	10µM*	x
CCCN1CCc2cccc3c2[C@H]1Cc1ccc(O)c(O)c1-3	-10.9%	x	x	7.94µM*!
CC(=NCCC1=CCCCC1)c1c(O)[nH]c(=O)[nH]c1=O	1.0%	-19.5%	12.9%	11.7%
Cc1cc(/C=C2\C(=O)NC(=O)N(c3cccc(F)c3)C2=O)c(C)n1-c1ccc(C(=O)O)c(Cl)c1	-20.7%	7.94µM*	-25.9%	10.3%
SMILES	PLK1 PBD block	ALOX12 inh	Sfp PPTase inh	VDR inh
N#CC(C#N)=NNc1ccc(S(N)(=O)=O)cc1	23.8µM*	-2.8%	4.0%	u
Cc1nc(-c2ccc(-c3ccc(C(=O)N4CCc5cc6c(cc54)C4(CCN(C)CC4)CO6)cc3)c(C)c2)no1	x	u	63.1µM*	x
COc1ccc(CN2C(=O)CC(=O)NC2=O)cc1	-16.7%	-12.0%	-3.5%	-22.4%
COc1ccc(OC)c(-n2c(O)c(/C=C3\C=Nc4ccccc43)c(=O)[nH]c2=O)c1	9.47µM*	0.0%	50.1µM*	-23.8%
CN1C(=O)C(=Cc2ccc(OCCN(C)c3ccccn3)cc2)C(=O)N(C)C1=O	u	-0.4%	-9.2%	-16.3%
CCOC(=O)[C@]12Cc3cc(C)ccc3[C@H]1N(C1CCCCC1)C(=O)c1ccccc12	2.67µM*	50.1µM*	x	x
O=c1c2ccccc2sn1-c1ccc(Cl)cc1	2.99µM*	0.251µM*	x	x
O=C(O)CSCC(=O)N(Cc1ccccc1)c1nc(-c2ccccc2)c(-c2ccccc2)s1	29.9µM*	u	-17.9%	u
COc1ccc(Cn2c(N)c(C(=O)NCc3ccco3)c3nc4ccccc4nc32)cc1OC	-17.0%	288.1%	u	2.0%
Cc1ccccc1-n1c(C)cc(/C=C2/C(=O)NC(=O)N(Cc3ccco3)C2=O)c1C	-20.8%	u	-4.5%	-4.9%
Cc1ccc(CNCCc2c[nH]c3ccccc23)c(C)c1	x	12.6µM*	x	x
COC1CC(OC2CCC3(/C=N/O)[C@H]4CCC5(C)C(C6=CC(=O)OC6)CCC5(O)[C@@H]4CCC3(O)C2)OC(C)C1O (some centres not stated)	x	-3.7%	x	x

Bioassay records from PubChem.
